# Of roughly 7,900 targets only a part is listed; those with a hit were picked by preference. About 0.6% of all pairs of compound and target were hits. Values without a mark were called inactive.
# Legend:
# Test in all cases: log2 fold change, soluble protein after heating vs DMSO (PISA); higher = thermal stabilisation; K562 cells, 10 uM, 30 min; active = over 0.2 and 3.5 SD of the protein, either way, in both replicates (recomputed)
# saracatinib = compound: CN1CCN(CCOc2cc(OC3CCOCC3)c3c(Nc4c(Cl)ccc5c4OCO5)ncnc3c2)CC1 [saracatinib]
# Method in brief: (§1)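 Aliquots of K562 cells (2×10^6 cells/mL) treated with 10 μM compound for 30 min were heated for 3 min over 48°C-58°C. After pooling and extraction in PBS with 0.5% NP-40 at 4°C, soluble protein from a 21,000xg, 90 min spin was quantified by TMTpro 16plex LC-MS/MS with channel sums equalised. Thermal stability is expressed against control samples, from duplicates, as a log2 fold change.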
# sotrastaurin = compound: CN1CCN(c2nc(C3=C(c4c[nH]c5ccccc45)C(=O)NC3=O)c3ccccc3n2)CC1 [sotrastaurin]
# Method in brief: as §1
# alvocidib = compound: CN1CC[C@H](c2c(O)cc(O)c3c(=O)cc(-c4ccccc4Cl)oc23)[C@H](O)C1 [alvocidib]
# Method in brief: as §1
# Tubastatin A = compound: CN1CCc2c(c3ccccc3n2Cc2ccc(C(=O)NO)cc2)C1 [Tubastatin A]
# Method in brief: as §1
# [1] = compound: CNC(=O)C1=CC=CC=C1NC2=NC(=NC=C2Cl)NC3=C(C=C(C=C3)N4CCOCC4)OC
# Method in brief: as §1
# defactinib = compound: CNC(=O)c1ccc(Nc2ncc(C(F)(F)F)c(NCc3nccnc3N(C)S(C)(=O)=O)n2)cc1 [defactinib]
# Method in brief: as §1
# rucaparib = compound: CNCc1ccc(-c2[nH]c3cc(F)cc4c3c2CCNC4=O)cc1 [rucaparib]
# Method in brief: as §1
# [2] = compound: CNc1nc(-c2ccc3c(N)n[nH]c3c2)cc(N2C[C@@H](C(=O)NC3CCCCC3)CC[C@H]2C)n1
# Method in brief: as §1
# encorafenib = compound: COC(=O)N[C@@H](C)CNc1nccc(-c2cn(C(C)C)nc2-c2cc(Cl)cc(NS(C)(=O)=O)c2F)n1 [encorafenib]
# Method in brief: as §1
# [3] = compound: COC(=O)[C@H](CCSC)NC(=O)C1=C(C=C(C=C1)NC[C@H](CS)N)C2=CC=CC=C2
# Method in brief: as §1
# Sequence of UniProt Q9BU23 (Q9BU23 whole entry, looked up): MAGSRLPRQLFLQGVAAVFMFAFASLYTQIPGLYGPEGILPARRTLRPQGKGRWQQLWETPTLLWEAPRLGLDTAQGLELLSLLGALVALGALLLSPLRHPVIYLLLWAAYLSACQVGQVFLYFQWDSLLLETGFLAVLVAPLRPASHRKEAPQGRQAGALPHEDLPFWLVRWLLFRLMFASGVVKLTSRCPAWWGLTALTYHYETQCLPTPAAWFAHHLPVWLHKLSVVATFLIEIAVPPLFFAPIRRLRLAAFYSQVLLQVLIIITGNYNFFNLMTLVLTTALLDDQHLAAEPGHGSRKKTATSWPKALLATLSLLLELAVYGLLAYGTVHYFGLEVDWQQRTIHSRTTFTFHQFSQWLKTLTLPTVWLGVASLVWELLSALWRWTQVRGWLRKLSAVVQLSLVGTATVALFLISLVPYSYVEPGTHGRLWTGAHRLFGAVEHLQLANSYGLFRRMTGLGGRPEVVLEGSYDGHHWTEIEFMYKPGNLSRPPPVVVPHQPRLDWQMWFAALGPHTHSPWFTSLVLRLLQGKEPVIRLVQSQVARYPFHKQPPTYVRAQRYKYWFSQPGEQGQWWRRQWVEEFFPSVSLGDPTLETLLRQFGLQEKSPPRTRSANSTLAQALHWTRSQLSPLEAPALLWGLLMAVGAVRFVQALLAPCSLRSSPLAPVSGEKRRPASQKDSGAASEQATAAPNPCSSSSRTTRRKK
# Sequence of UniProt Q9NVC6 (Q9NVC6 whole entry, looked up): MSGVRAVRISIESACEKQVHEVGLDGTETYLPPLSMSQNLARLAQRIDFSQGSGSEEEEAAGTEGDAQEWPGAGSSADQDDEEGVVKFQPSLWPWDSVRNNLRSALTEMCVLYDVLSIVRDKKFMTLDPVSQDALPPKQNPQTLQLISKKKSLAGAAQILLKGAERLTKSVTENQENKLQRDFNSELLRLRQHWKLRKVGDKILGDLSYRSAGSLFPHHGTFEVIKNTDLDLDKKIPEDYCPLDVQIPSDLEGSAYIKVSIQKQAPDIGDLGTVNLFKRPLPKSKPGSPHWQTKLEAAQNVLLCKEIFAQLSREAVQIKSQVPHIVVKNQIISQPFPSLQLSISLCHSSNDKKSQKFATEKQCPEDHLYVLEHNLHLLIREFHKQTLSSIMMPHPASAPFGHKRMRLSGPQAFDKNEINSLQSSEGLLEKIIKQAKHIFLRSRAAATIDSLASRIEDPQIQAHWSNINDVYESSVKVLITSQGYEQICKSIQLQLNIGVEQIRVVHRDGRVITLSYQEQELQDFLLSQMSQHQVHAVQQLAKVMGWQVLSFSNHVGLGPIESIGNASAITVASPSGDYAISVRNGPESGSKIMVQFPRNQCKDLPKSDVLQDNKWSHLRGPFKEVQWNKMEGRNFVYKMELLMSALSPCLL
# Sequence of UniProt O94822 (O94822 whole entry, looked up): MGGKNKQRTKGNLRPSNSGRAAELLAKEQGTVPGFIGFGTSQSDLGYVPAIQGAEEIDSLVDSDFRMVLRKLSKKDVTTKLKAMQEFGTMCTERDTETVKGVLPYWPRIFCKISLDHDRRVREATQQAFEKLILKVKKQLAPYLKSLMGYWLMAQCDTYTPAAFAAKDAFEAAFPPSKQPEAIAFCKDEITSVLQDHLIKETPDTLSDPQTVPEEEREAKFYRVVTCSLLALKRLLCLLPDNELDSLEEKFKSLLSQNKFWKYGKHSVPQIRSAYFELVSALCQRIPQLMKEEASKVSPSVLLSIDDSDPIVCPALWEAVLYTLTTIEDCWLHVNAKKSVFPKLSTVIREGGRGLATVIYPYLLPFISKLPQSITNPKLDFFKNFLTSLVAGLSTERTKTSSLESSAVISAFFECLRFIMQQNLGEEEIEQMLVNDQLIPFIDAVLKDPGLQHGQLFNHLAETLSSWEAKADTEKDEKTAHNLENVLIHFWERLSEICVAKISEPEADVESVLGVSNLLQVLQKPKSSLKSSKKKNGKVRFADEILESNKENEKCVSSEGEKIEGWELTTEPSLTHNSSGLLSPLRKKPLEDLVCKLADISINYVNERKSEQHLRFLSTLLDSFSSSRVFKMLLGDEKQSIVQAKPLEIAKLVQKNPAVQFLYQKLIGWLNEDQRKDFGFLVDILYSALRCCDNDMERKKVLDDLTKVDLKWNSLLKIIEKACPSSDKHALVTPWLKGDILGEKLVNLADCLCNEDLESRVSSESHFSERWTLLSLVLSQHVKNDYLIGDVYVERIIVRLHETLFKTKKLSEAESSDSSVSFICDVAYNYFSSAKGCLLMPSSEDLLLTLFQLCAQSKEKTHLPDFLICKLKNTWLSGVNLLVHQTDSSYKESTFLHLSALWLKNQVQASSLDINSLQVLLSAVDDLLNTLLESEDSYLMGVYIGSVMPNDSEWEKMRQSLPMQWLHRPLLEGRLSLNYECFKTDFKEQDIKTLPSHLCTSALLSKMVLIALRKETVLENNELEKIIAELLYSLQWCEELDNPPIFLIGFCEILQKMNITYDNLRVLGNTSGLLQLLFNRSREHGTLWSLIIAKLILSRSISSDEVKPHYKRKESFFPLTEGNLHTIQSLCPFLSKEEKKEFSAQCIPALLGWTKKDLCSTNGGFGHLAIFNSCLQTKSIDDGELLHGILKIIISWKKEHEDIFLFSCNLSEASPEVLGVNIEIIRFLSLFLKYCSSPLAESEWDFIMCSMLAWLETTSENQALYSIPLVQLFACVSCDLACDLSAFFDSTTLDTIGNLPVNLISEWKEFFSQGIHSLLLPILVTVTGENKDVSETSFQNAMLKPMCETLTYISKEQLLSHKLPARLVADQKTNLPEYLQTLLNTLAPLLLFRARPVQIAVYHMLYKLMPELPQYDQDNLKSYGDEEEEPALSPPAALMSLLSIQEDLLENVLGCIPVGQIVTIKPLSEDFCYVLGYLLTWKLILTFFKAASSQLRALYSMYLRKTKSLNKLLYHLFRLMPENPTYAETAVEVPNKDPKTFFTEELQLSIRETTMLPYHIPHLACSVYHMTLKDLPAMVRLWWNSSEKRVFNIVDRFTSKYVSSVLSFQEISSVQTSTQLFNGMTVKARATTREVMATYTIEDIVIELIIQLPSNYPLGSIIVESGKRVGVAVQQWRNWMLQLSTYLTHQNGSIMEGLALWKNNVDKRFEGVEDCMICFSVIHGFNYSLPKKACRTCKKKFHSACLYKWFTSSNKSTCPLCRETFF
# Sequence of UniProt Q6P9B6 (Q6P9B6 whole entry, looked up): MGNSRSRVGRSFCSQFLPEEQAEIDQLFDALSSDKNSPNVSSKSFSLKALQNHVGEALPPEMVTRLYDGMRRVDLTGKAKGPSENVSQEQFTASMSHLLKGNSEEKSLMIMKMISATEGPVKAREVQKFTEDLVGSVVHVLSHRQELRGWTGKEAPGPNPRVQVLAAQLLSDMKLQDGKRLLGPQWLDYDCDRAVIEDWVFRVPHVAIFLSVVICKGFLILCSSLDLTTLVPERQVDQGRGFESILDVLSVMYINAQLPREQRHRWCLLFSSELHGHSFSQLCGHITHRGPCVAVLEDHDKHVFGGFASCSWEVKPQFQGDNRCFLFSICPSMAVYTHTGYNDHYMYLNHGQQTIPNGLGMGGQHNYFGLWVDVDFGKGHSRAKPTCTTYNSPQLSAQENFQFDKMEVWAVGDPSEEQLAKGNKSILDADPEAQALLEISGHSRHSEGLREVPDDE
# Sequence of UniProt Q96P70 (Q96P70 whole entry, looked up): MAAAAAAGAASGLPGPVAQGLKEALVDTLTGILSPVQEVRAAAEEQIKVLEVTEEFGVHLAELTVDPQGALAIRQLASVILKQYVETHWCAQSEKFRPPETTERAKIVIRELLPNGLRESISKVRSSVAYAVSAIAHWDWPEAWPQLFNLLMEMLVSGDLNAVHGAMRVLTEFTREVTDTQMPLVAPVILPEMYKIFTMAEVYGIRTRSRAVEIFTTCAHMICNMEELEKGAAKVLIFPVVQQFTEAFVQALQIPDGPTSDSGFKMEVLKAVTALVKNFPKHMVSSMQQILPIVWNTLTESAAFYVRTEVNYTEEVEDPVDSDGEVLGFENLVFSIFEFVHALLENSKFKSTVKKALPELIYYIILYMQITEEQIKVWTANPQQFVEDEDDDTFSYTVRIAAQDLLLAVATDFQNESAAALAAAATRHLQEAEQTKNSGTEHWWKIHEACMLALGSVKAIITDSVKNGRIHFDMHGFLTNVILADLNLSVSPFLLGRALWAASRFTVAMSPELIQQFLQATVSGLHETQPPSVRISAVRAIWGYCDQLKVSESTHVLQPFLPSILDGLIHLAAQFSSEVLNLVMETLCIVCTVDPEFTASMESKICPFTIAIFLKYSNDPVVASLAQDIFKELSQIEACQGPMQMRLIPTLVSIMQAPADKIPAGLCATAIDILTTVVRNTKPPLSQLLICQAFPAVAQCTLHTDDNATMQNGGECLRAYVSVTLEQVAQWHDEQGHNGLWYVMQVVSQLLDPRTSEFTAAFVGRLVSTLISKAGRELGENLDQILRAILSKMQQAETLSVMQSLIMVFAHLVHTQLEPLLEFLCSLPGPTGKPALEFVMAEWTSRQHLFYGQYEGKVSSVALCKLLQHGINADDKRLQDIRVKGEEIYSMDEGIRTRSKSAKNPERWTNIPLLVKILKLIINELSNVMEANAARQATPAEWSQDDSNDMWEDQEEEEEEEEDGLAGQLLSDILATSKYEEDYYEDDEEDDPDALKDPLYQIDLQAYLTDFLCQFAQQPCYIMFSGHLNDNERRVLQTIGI
# Sequence of UniProt Q14653 (Q14653 whole entry, looked up): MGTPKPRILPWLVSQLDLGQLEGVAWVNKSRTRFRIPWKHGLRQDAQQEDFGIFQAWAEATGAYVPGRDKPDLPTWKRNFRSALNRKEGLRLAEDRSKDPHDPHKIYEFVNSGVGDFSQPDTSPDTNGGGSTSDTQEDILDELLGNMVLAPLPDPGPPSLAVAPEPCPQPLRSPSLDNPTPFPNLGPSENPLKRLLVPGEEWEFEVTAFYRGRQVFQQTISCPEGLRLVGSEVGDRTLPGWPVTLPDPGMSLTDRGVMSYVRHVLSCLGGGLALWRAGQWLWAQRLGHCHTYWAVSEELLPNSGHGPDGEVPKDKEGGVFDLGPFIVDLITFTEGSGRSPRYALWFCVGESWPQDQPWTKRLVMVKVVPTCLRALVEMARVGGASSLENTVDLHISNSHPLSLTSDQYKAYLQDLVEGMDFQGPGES
Target,log2 fold change (saracatinib),log2 fold change (sotrastaurin),log2 fold change (alvocidib),log2 fold change (Tubastatin A),log2 fold change [1],log2 fold change (defactinib),log2 fold change (rucaparib),log2 fold change [2],log2 fold change (encorafenib),log2 fold change [3]
MDN1 (UniProt Q9NU22),-0.029,-0.035,-0.143,0.033,-0.092,-0.166,-0.067,0.018,0.018,-0.049
LGALS8 isoform 2 (UniProt O00214),-0.359,-0.323,0.053,0.07,-0.244,0.104,0.306,0.141,0.218,-0.051
MAP4 (UniProt E7EVA0),0.03,-0.015,0.127,0.041,-0.059,0.099,0.209,0.043,0.017,0.032
IRF3 (UniProt Q14653),0.061,-0.043,-0.07,0,0.006,-0.062,-0.057,-0.01,0.014,-0.014
MAPK9 (UniProt P45984),-0.118,0.046,0.002,-0.013,0.328 (active),0.003,-0.02,0,0.018,0.029
LDLR (UniProt P01130),0.113,0.003,-0.04,-0.002,0.003,-0.033,0,-0.065,0.01,0.104
KIAA1324L (UniProt A8MWY0),0.018,0.014,-0.056,-0.017,-0.014,0.033,-0.021,0.023,0.015,0.006
LMNB1 (UniProt P20700),0.029,-0.11,-0.173,-0.016,0.007,-0.166,-0.035,-0.095,0.016,0.032
MIEF1 (UniProt Q9NQG6),-0.016,-0.042,-0.031,-0.024,-0.002,0.014,-0.009,-0.088,0.023,-0.018
MAP2K2 (UniProt P36507),0.012,-0.037,-0.024,0.01,-0.138,-0.056,-0.039,-0.021,-0.074,0.001
MIF (UniProt P14174),-0.029,-0.005,-0.001,-0.065,0.82,-0.019,0.026,-0.105,-0.058,0.06
MED17 (UniProt Q9NVC6),-0.063,-0.145,-0.009,0.009,-0.049,-0.021,0.109,0.031,-0.081,0.055
MAP2K3 isoform 3 (UniProt P46734),0.024,0.017,-0.029,-0.045,-0.025,-0.063,0.058,-0.061,-0.02,0.003
KIF13A (UniProt Q9H1H9),0.063,0.041,-0.01,0.028,0.1,-0.026,0.008,-0.093,-0.025,0.034
IPO9 (UniProt Q96P70),0.036,-0.13,-0.08,-0.02,0.034,-0.106,-0.051,-0.136,0.056,0
LTN1 isoform 3 (UniProt O94822),-0.016,-0.114,-0.042,0.196,0.01,-0.114,0.158,-0.012,0.047,-0.057

Target,log2 fold change (saracatinib),log2 fold change (sotrastaurin),log2 fold change (alvocidib),log2 fold change (Tubastatin A),log2 fold change [1],log2 fold change (defactinib),log2 fold change (rucaparib),log2 fold change [2],log2 fold change (encorafenib),log2 fold change [3]
MICU2 (UniProt Q8IYU8),0,-0.001,0.048,0.057,-0.03,-0.014,0.102,-0.021,0.073,-0.044
MDC1 (UniProt Q14676),-0.194,-0.003,0.027,0.011,-0.162,-0.012,0.082,0.119,0.075,-0.067
MFGE8 (UniProt Q08431),-0.171,-0.013,0.034,0.08,0.066,0.099,-0.043,-0.018,0.037,-0.023
MAST4 (UniProt O15021),0.006,-0.103,-0.065,0.012,-0.087,-0.149,-0.101,-0.006,0.042,-0.017
L2HGDH (UniProt Q9H9P8),-0.009,0.091,-0.039,-0.002,-0.017,-0.011,-0.005,0.012,-0.022,0.049
LBR (UniProt Q14739),0.008,0.036,-0.032,-0.008,-0.02,-0.022,0.164,0.116,0.058,-0.089
LNPEP (UniProt Q9UIQ6),0.048,0.037,0.01,-0.001,-0.01,-0.054,-0.014,-0.02,-0.008,0.012
IGF2R (UniProt P11717),-0.015,0.004,-0.008,-0.004,0.061,-0.01,-0.027,-0.008,0.045,0.005
IPO11 isoform 2 (UniProt Q9UI26),0.048,-0.02,-0.006,-0.043,0.01,-0.013,-0.053,-0.03,-0.004,0.012
KPNA1 (UniProt P52294),-0.014,-0.174,-0.019,0.021,0.006,-0.064,0.151,-0.078,0.197,0
KEL (UniProt P23276),0.09,-0.009,-0.044,0.004,-0.091,-0.038,0.006,-0.026,-0.061,0.03
LARP1 (UniProt Q6PKG0),-0.023,-0.029,0.12,0.059,0.05,0.089,0.11,0.004,0.039,0.01
LMF2 (UniProt Q9BU23),0.006,-0.043,0.035,0.048,0.007,0,0.082,-0.02,0.052,-0.04
MEAK7 (UniProt Q6P9B6),0.043,-0.004,-0.056,0.028,-0.088,-0.041,0.008,0.026,0.02,0.088
LTO1 (UniProt Q8WV07),0.071,-0.003,-0.01,-0.288,0.01,0.051,0.03,0.073,-0.016,-0.314 (active)
